{
  "source": "PubChem BioAssay AID488911",
  "about": "(Broad Institute, 2010)",
  "note": "Entries with a potency or affinity are not part of this list. Activity calls are given as the source filed them.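 How the source made its calls: active means falling signal whose fitted half-effect dose is at or below ten times the top valid dose; inconclusive means flat fit showing a moderate drop, or a poor fit; inactive means the rest.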",
  "data": [
    {"test": "NIH-3T3 viability with fluconazole co-treatment – cell-based, Alamar Blue, dry powder, set 2, cytotoxicity control for antifungal resistance reversal project, dose response (AID 488911)", "settings": "48 h; series mostly up to 26 µM", "values": [
      {"compound": "CC(C)C(=O)N1CCN(c2ccnc3cc(Cl)ccc23)CC1", "outcome": "inactive"},
      {"compound": "O=C(Nc1ccc(Cl)cc1)N1CCN(c2ccnc3cc(Cl)ccc23)CC1", "outcome": "inactive"},
      {"compound": "O=C(C1CCC1)N1CCN(c2ccnc3cc(Cl)ccc23)CC1", "outcome": "inactive"},
      {"compound": "CC(C)CC(=O)N1CCN(c2ccnc3cc(Cl)ccc23)CC1", "outcome": "inactive"},
      {"compound": "O=C(c1ccc(Cl)cn1)N1CCN(c2ccnc3cc(Cl)ccc23)CC1", "outcome": "inactive"},
      {"compound": "O=C(c1ccc(Cl)cc1)N1CCCN(c2ccnc3cc(Cl)ccc23)CC1", "outcome": "inactive"},
      {"compound": "COc1ccc2c(N3CCN(C(=O)c4ccc(Cl)cc4)CC3)ccnc2c1", "outcome": "inactive"},
      {"compound": "COc1cccc2c(N3CCN(C(=O)c4ccc(Cl)cc4)CC3)cc(C)nc12", "outcome": "inactive"},
      {"compound": "O=C(c1ccc(Cl)cc1)N1CCN(c2ncnc3ccccc23)CC1", "outcome": "inactive"},
      {"compound": "O=C(c1cccc(Cl)c1)N1CCN(c2ccnc3cc(Cl)ccc23)CC1", "outcome": "inactive"},
      {"compound": "O=C(c1ccc(Cl)cc1)N1CCN(c2ccnc3ccc(Cl)cc23)CC1", "outcome": "inactive"},
      {"compound": "O=C(c1ccc(Cl)cc1)N1CCN(c2ccccn2)CC1", "outcome": "inactive"},
      {"compound": "O=C(C1CCCC1)N1CCN(c2ccnc3cc(Cl)ccc23)CC1", "outcome": "inactive"},
      {"compound": "COc1ccc(C(=O)N2CCN(c3ccnc4cc(Cl)ccc34)CC2)cc1", "outcome": "inactive"},
      {"compound": "O=C(c1ccc(F)cc1)N1CCN(c2ccnc3cc(Cl)ccc23)CC1", "outcome": "inactive"},
      {"compound": "O=C(c1ccc(Cl)cc1)N1CCNCC1", "outcome": "inactive"},
      {"compound": "Cc1cc(N2CCN(C(=O)c3ccc(Cl)cc3)CC2)c2ccc(F)cc2n1", "outcome": "inactive"},
      {"compound": "COCCC(=O)N1CCN(c2ccnc3cc(Cl)ccc23)CC1", "outcome": "inactive"},
      {"compound": "O=C(c1ccc(Cl)cc1)N1CCN(c2ccnc3ccccc23)CC1", "outcome": "inactive"},
      {"compound": "O=C(c1ccc(Cl)cc1)N1CCN(c2ccncc2)CC1", "outcome": "inactive"},
      {"compound": "O=C(C1CCCCC1)N1CCN(c2ccnc3cc(Cl)ccc23)CC1", "outcome": "inactive"},
      {"compound": "Clc1ccc2c(N3CCNCC3)ccnc2c1", "outcome": "inactive"},
      {"compound": "CCCC(=O)N1CCN(c2ccnc3cc(Cl)ccc23)CC1", "outcome": "inactive"},
      {"compound": "Cc1cc(N2CCN(C(=O)c3ccc(Cl)cc3)CC2)c2ccccc2n1", "outcome": "inactive"},
      {"compound": "O=C(c1ccccc1Cl)N1CCN(c2ccnc3cc(Cl)ccc23)CC1", "outcome": "inactive"},
      {"compound": "O=C(c1ccc(Cl)cc1)N1CCN(c2ncnc3nc[nH]c23)CC1", "outcome": "inactive"},
      {"compound": "CC1CN(c2ccnc3cc(Cl)ccc23)CCN1C(=O)c1ccc(Cl)cc1", "note": "(stereo unspecified)", "outcome": "inactive"},
      {"compound": "O=C(c1ccc(Cl)cc1)C1CCN(c2ccnc3cc(Cl)ccc23)CC1", "outcome": "inactive"},
      {"compound": "N#Cc1ccc(N2CCN(C(=O)c3ccc(Cl)cc3)CC2)nc1", "outcome": "inactive"},
      {"compound": "O=C(c1ccc(Cl)nc1)N1CCN(c2ccnc3cc(Cl)ccc23)CC1", "outcome": "inactive"},
      {"compound": "O=C(c1ccc(Cl)cc1)N1CCN(c2ccnc3cc(Cl)ccc23)CC1", "outcome": "inactive"}
    ]}
  ]
}
